# Results published in PubChem BioAssay (NCI).
# Compounds without any hit were thinned out: in the full panel of roughly 83,000, 20% have a hit.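 Cells were grown in 96-well plates and exposed to the test compound at a single concentration for 48 hours; results are reported as percent growth, with values below 10 considered active.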 Activity calls are given as the source filed them.
# Tested on: OVCAR-5 ovarian
# Assay: NCI-60 one-dose screen, 48 h (100 = growth as untreated, 0 = no growth, -100 = all killed)
# Conditions: 10 µM
row,Compound,growth
1,COc1ccc2nc(Cl)c(Cn3nnc(Cc4ccccc4)n3)cc2c1,82.8% (inactive)
2,C=C/C(C)=C/C[C@]1(C)[C@H](C)[C@@H](OC(=O)CCC)[C@H](O)[C@@]23C(=C[C@H](OC)C[C@@H]12)[C@@H](OC(=O)CCC)O[C@H]3OC(C)=O,-41.3% (active)
3,COc1ccc(-c2nn(-c3cccc(Cl)c3)cc2-c2cc(-c3ccccc3)nc(N)n2)cc1,59% (inactive)
4,COc1cc2c3c(n(C4CCN(C)CC4)c(=O)c2cc1OC)-c1cc2c(cc1C3=O)OCO2,138% (inactive)
5,COc1cc(-c2ccc[nH]2)[nH]c1/C=C1\N=C(C)C(C(=O)NC(C)C)=C1C,43.2% (inactive)
6,COc1ccc(-c2nn(-c3cccc(Cl)c3)cc2C=C(C#N)C#N)cc1,29% (inactive)
7,Fc1ccc2[nH]cc(-c3nc(-c4ccsc4)cs3)c2c1,107% (inactive)
8,CCn1c2ccc(O)cc2c2c(C)c3c[n+](C)ccc3c(C)c21,88.7% (inactive)
9,CC[C@H]1OC(=O)[C@H](C)[C@@H](O[C@H]2C[C@@](C)(OC)[C@@H](O)[C@H](C)O2)[C@H](C)[C@@H](O[C@@H]2O[C@H](C)C[C@H](N(C)C)[C@H]2O)[C@](C)(OC)C/C(C)=C2/O[C@@]1(C)C=C2C,24.9% (inactive)
10,N#Cc1c(-c2ccc(Cl)cc2)cc(-c2cc(O)ccc2O)nc1N,86.6% (inactive)
11,COc1cc2c3c(n([C@@H]4CCOC4)c(=O)c2cc1OC)-c1cc2c(cc1C3=O)OCO2,77% (inactive)
12,COc1ccc(-c2cc(-c3ccccc3)nc(SCCCCCCC(=O)NO)n2)cc1,58.2% (inactive)
13,COc1ccc(-c2nn(-c3cccc(Cl)c3)cc2-c2c(C#N)c(=O)n3[nH]c(-c4ccccc4)nc3c2C#N)cc1,106% (inactive)
14,CN1CCc2c(sc3nc4n(-c5ccc(Cl)cc5)cnn4c(=O)c23)C1,105% (inactive)
15,O=C(CCCCNC(=O)c1nc(-c2ccccc2)n(-c2ccccc2)n1)NO,85% (inactive)
16,Cc1c2c[n+](C(C)C)ccc2c(C)c2c1[nH]c1ccccc12,55.7% (inactive)
17,Cc1c2cnccc2c(C)c2c1c1cc(O)ccc1n2C(C)C,69.2% (inactive)
18,CC(C)(C)OC(=O)CN1CCc2c(sc3ncnc(N/N=C/c4cccc5ccccc45)c23)C1,31.1% (inactive)

row,Compound,growth
1,Nc1nc(-c2cccnc2)nc2c1sc(=S)n2-c1ccccc1,125% (inactive)
2,CC(C)(C)OC(=O)N1CCc2c(sc3ncnc(N/N=C/c4cccc(Br)c4)c23)C1,70.5% (inactive)
3,O=C(CCCSc1nc(-c2ccc(Cl)cc2)cc(-c2ccc(Cl)cc2)n1)NO,18% (inactive)
4,CN1CCc2c(sc3nc4n(-c5ccc(Cl)cc5)c(=O)[nH]n4c(=O)c23)C1,115% (inactive)
5,CCNc1nc(C(F)(F)F)nc2c1sc(=S)n2-c1ccccc1,112% (inactive)
6,IC(I)I,94.1% (inactive)
7,Cc1cc(NC(=O)c2ccc(C)c(Nc3nccc(-c4cccnc4)n3)c2)cc(-n2cnc(C)c2)c1,46% (inactive)
8,c1cncc(-c2csc(-c3c[nH]c4ccccc34)n2)c1,95.6% (inactive)
9,Cc1ccc(NC(=S)NNC(=S)Nc2ccc(C)cc2)cc1,89.1% (inactive)
10,Cc1ccc(C2=NN(c3ccc(S(C)(=O)=O)cc3)C(=O)CC2)cc1,53.1% (inactive)
11,CCc1ccc(C2=NN(c3ccc(S(C)(=O)=O)cc3)C(=O)CC2)cc1,48.7% (inactive)
12,COc1ccc(-c2nn(-c3cccc(Cl)c3)cc2/C=C2\NC(=S)N(c3ccc(Cl)cc3)C2=O)cc1,53.7% (inactive)
13,COc1ccc(-c2nn(-c3cccc(Cl)c3)cc2-c2c(C#N)c(=O)n3[nH]c(-c4ccc(C)cc4)nc3c2C#N)cc1,87% (inactive)
14,c1cnc2[nH]cc(-c3nc(-c4ccsc4)cs3)c2c1,111% (inactive)
15,O=C1NC(=O)c2c(CCCSc3nc4ccccc4c(=O)n3CCc3ccccc3)cccc21,102% (inactive)
16,Nc1ccccc1NC(=O)c1ccc(CCCC(=O)Nc2ccc(C3CC3N)cc2)cc1 (stereo unspecified),33.1% (inactive)
17,Cc1c(O)c(=O)ccn1C1CCC(CC2CCC(n3ccc(=O)c(O)c3C)CC2)CC1 (stereo unspecified),54.5% (inactive)
18,Cc1c2cnccc2c(C)c2c1oc1ccccc12,82.4% (inactive)
